Results filed as inconclusive are left out. Calls of active or inactive are those of the source. The call rests on the fitted dose curve; in most records, active means well fitted inhibition curve with a large enough effect; inconclusive means small, poorly fitted or top-dose-only effect, or effect the other way; inactive means no such curve, though single readings can be large or run the other way.
Assay: Concentration response confirmation VP16 counterscreen for inhibitors of ROR gamma transcriptional activity; further: nearly all actives have a fitted effect of over 70% in size
Details: Drosophila S2 Gal4-VP16 UAS-luciferase, luminescence, 20 h; series mostly up to 46.1 µM; activity change, negative = inhibition: at the top concentration
Procedure, shortened: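 Drosophila Schneider cells stably carrying Gal4-VP16 under metallothionein promoter plus UAS-Photinus luciferase. Compound preincubated 1 hr, then 700 uM copper sulfate induction for 20 hr at ambient temperature; luminescence read.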
On the % scale 0 is the no-effect control and ±100 the full control effect; potency means the concentration at half of the fitted maximal effect.

| SMILES | activity change, negative = inhibition | Potency |
| --- | --- | --- |
| COc1cccc(/C=C2\SC(=S)N(CCCC(=O)N3CCCC3)C2=O)c1 | 11.6% (inactive) |  |
| CCOC(=O)c1sc(NC(=O)c2sc(C)nc2C)nc1C | -0.602% (inactive) |  |
| Cc1cc(C)nc(-n2nc(C)cc2NC(=O)c2ccc(F)cc2F)n1 |  | 2.81 µM (active) |
| Cc1cc(NCc2ccccn2)n2ncc(-c3ccc(Cl)cc3)c2n1 |  | 0.996 µM (active) |
| Fc1cccc2sc(Nc3nnc(-c4ccco4)o3)nc12 |  | 6.28 µM (active) |
| c1csc(CCNc2ncnc3sc4c(c23)CCC4)c1 |  | 25 µM (active) |
| CCOc1ccc(C(=O)Nc2nc3ccccc3[nH]2)cc1OCC |  | 12.5 µM (active) |
| COc1ccc(C(=O)Nc2scc(-c3ccc(Cl)cc3Cl)c2C(N)=O)cc1 | -28.8% (inactive) |  |
| Cc1cccc(-c2ocnc2C(=O)Nc2ccccc2NC(=O)c2ccccn2)c1 |  | 7.91 µM (active) |
| Cc1cc(C)c(S(=O)(=O)NCCn2ccc3ccccc32)c(C)c1 | -83.6% (inactive) |  |
| Cc1c(OC(C)C(=O)NCc2cccnc2)ccc2c3c(c(=O)oc12)CCCC3 (stereo not given) | -9.89% (inactive) |  |
| Cc1cc(NC(=O)CN2CCOCC2)n(-c2nc3ccccc3s2)n1 |  | 12.5 µM (active) |
| Oc1ccccc1-c1cc(-c2ccc3c(c2)OCCO3)n[nH]1 |  | 19.9 µM (active) |
| COc1ccc(-c2cc(-c3nnc(COC(=O)c4ccncc4)o3)c3ccccc3n2)cc1OC | -17.6% (inactive) |  |
| O=[N+]([O-])c1cc2c(cc1/C=N/Nc1nc(Nc3ccccc3)nc(N3CCCCC3)n1)OCO2 | 11.4% (inactive) |  |
| CCOC(=O)[C@@H]1[C@H]2COc3ccc(Br)cc3[C@@H]2N2C(=O)N(c3ccccc3)C(=O)[C@@]12C | 17.3% (inactive) |  |
| O=S(=O)(NCc1ccccn1)C(F)(F)F |  | 25 µM (active) |
| COc1ccc2oc(=O)c(C(=O)Nc3ccccc3C)cc2c1 |  | 7.91 µM (active) |

| SMILES | activity change, negative = inhibition | Potency |
| --- | --- | --- |
| Cc1ccc(C)c(-n2[nH]c3c4c(ccc3c2=O)C(=O)c2ccccc2C4=O)c1 | -24.7% (inactive) |  |
| CCOC(=O)c1ccc2nc(Nc3nc4ccc(F)cc4s3)sc2c1 |  | 25 µM (active) |
| O=C(c1cc(-c2ccc(Cl)cc2)n[nH]1)N1CCc2ccccc2C1 | -9.01% (inactive) |  |
| CCC(C)[C@H](NC(=O)NCc1ccco1)C(=O)O (stereo not given in full) | -8.74% (inactive) |  |
| COc1ccc(C(CNC(=S)NCc2ccccc2)N2CCCC2)cc1 (stereo not given) | 10.3% (inactive) |  |
| O=C(COc1ccccc1)NNc1nc2c(F)cccc2s1 | 9.29% (inactive) |  |
| Cc1sc2ncnc(Sc3nnc4sc5ccccc5n34)c2c1C | -7.34% (inactive) |  |
| COC1CCN(C(=O)c2cc(COc3ccc(-n4cncn4)cc3)on2)CC1 | 2.51% (inactive) |  |
| Cc1cc(-c2ccccc2)nc(N2CCC(C(=O)NCc3ccccc3Cl)CC2)n1 | 11.3% (inactive) |  |
| Cc1ccc(C(=O)O/N=C/c2ccc(N(C)C)cc2)cc1 | 15.9% (inactive) |  |
| CN(Cc1ccccc1)c1ncnc2ccc(Br)cc12 | -13.1% (inactive) |  |
| O=C(O)c1ccccc1SC1CC(=O)N(c2ccc3c(c2)OCO3)C1=O (stereo not given) |  | 19.9 µM (active) |
| Cc1ccc(-c2n[nH]c(=S)n2/N=C/C=C\c2ccccc2[N+](=O)[O-])cc1 | -3.42% (inactive) |  |
| O=C(CCCN1C(=O)/C(=C/c2ccccc2Cl)SC1=S)Nc1cccnc1 |  | 14.1 µM (active) |
| O=C(NCC1CCCO1)C(C(=O)c1ccccc1)n1ccccc1=O (stereo not given) | 1.49% (inactive) |  |
| Cn1c(=O)c2c(nc(NCc3ccco3)n2Cc2ccccc2Cl)n(C)c1=O |  | 3.97 µM (active) |
| COc1nc(N/N=C/c2cc3c(cc2Br)OCO3)nc(N2CCOCC2)n1 | 2.66% (inactive) |  |

Reference: PubChem BioAssay AID2763 (National Center for Advancing Translational Sciences (NCATS), 2010)
